Changes are numbered by the printed parent chain. Over roughly 24,000 sequences, “enrichment r” has its median near 0.99; the highest 2% begin near 3.7. This excerpt belongs to a sample that is enriched for the highest values.
T1: UNK ZnF1-3 (human, UniProt Q9C0B0 31-174)
T1 sequence: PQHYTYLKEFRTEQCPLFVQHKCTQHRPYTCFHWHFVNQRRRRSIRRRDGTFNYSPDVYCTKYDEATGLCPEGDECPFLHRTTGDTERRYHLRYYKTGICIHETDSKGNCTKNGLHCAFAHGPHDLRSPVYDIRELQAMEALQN

B1: chr2:39278355:39278356:-_ENSG00000115904_ENST00000402219|hu_mus|motif|central (ssRNA)
RNA: GGGAGUUCUACAGUCCGACGAUCACAGCUUCCUACUAAUGGGUGGGGACUGCCUUCAUCUGUCAUUUCUACAGUAUCUUCGGUAUGGCCCAGUAACUUUACACUAAGUUCAUGUAUAUCUACUAUACGACUGAAUAUGUUUUCCAACAGAGGAUUGAGCAUCA
B2: chr17:27717376:27717377:-_ENSMUSG00000024213_ENSMUST00000025050|mus_mus|FALSE|FALSE (ssRNA)
RNA: GGGAGUUCUACAGUCCGACGAUCCACAGGACAGAUUUUUAGAAAGUUUCAUCGCACAUGGGUGUCUUUUAAUGAAAAAAAAAAAAAAAAUUCAGAGGAAAUAUCUGGCCAGGCCGGGACGAGACAAAUGGGAGUGCUUCGGAACAACAGAGGAUUGAGCAUCA
B3: 24503659_24515395_812_3pUTR_ENSG00000112294_ENST00000357578|human|control|control (ssRNA)
RNA: GGGAGUUCUACAGUCCGACGAUCGCUCAGCCAGGGCCAGGGCGGAGAAGGGCGUGUCUUCGGCAGGCUUCACCACGACAGUACAGCCGGCUGCCAGGGCGGCCCCCACCUUCCGGGUGAUCAUGGCACUGGGGAAAUUCCACGCAACAGAGGAUUGAGCAUCA
B4: chr14:49642940:49642941:-_ENSMUSG00000061244_ENSMUST00000162175|mus_mus|FALSE|FALSE (ssRNA)
RNA: GGGAGUUCUACAGUCCGACGAUCUAAAGCAUAAUCAAUAUGCUCAAUACAUAAAAAUUCCACAAGAAUGGUAAAAAUUCUAAAGGCAUUCCUUGGUAAAUCAGAAGGAUCAGAAAGCCUAUGACAUCUUUCAAAGGCUUGUUUCAACAGAGGAUUGAGCAUCA
B5: 1087333_1088580_755_CDS_ENSG00000067064_ENST00000381344|human|control|control (ssRNA)
RNA: GGGAGUUCUACAGUCCGACGAUCUACAUUCUUCCUCACCAACAAAAUGUAAUCAAUUUCAUGUUCACCCCAGAUACCAUCAGACUGAGCUUUGUAGUGAAUUCGUGUUAAAUAAUUAAUUUCUUCUGGAGGAACCUCUUCCAACAACAGAGGAUUGAGCAUCA
B6: chr1:66485854:66485855:+_ENSMUSG00000015222_ENSMUST00000077355|mus_mus|FALSE|FALSE (ssRNA)
RNA: GGGAGUUCUACAGUCCGACGAUCCCUUUCAGAAUGUAUUGGAUAGCCUUCAGGCACAUGAAAGGUAAAAAUGCAAUUUAAAAAAUAAUAAUAAUACUCCAUGCAAAACAGAGCAGAGCGAAAAUAAUUGUCCGAUUGUAUCCACAACAGAGGAUUGAGCAUCA
B7: chr1:40083102:40083103:+_ENSMUSG00000026074_ENSMUST00000163854|mus_hu|FALSE|FALSE (ssRNA)
RNA: GGGAGUUCUACAGUCCGACGAUCCAUGAAACAAAUUCUUUCUCAAGACAUUUAUUACAAAUGUCAUGAAUAUAUUCAUAAAGUAAAAUUGGUUUAAAAAAACAGAGAACAAGAGAGCAAGUGAGAAAACGAGAAAAGCCAGGACAACAGAGGAUUGAGCAUCA
B8: chr4:62795864:62795865:+_ENSMUSG00000028358_ENSMUST00000107415|mus_mus|FALSE|FALSE (ssRNA)
RNA: GGGAGUUCUACAGUCCGACGAUCGCCUCCCAGAAAUCACAUGUGAAAAGAAACCGAGUCCCCCAUAAGAUAAAAAAUUUGCUAAAGUAUUGUGAAAAAUGACGACAACAACAACAACAAAAUUGAGUGGAGAGUCAGCUAUGUCAACAGAGGAUUGAGCAUCA
B9: chr19:15271055:15271056:-_ENSG00000074181_ENST00000263388|hu_hu|motif|central (ssRNA)
RNA: GGGAGUUCUACAGUCCGACGAUCCAUAUAUAUAUUUUGUAAAAAAUAAUAAUAAUAAGUUUGUUUAAAUGAAUUUGUUUCGGUACAAAAUGUAAAAAAAAAAAGAAAAAUAAAAAUAAUAAUAAUUCAUUCAUGUCAGAGUGUCAACAGAGGAUUGAGCAUCA
B10: chrX:45232703:45232704:-_ENSMUSG00000031099_ENSMUST00000088973|mus_hu|FALSE|FALSE (ssRNA)
RNA: GGGAGUUCUACAGUCCGACGAUCAGAUGGGACCCAUCGUUUAAAUUCAUUCAUCCAGUUGUGUAAAGUAGACUUUGGAACUAAAACCAUGUGAGGUCCAGGAAUAUUUCGGUAGUGUUUCAGGUAACCAAGCAAAGCAAUUGUCAACAGAGGAUUGAGCAUCA
B11: chr16:28827448:28827449:-_ENSMUSG00000051065_ENSMUST00000100023|mus_hu|FALSE|FALSE (ssRNA)
RNA: GGGAGUUCUACAGUCCGACGAUCAAAUAUCAGUAGUGGUGAAAGCUCAUAAGAAAAAAGACAAAAACAAAAUAAUAAAAAUAAUAGGAUAGAAUCGUUAAGCAUCAGAAAGAGAUUUGUUUCCCCAUACCCAUGAACAAAUUUCAACAGAGGAUUGAGCAUCA
B12: chr2:192256868:192256869:+_ENSG00000128641_ENST00000304164|hu_hu|FALSE|FALSE (ssRNA)
RNA: GGGAGUUCUACAGUCCGACGAUCUGGGUUUCGGAUGAAUAUCUUUGAUCUACCAAAGGAGUAUUCUUCCACGGGAAUUUCUAAUUCAUUAAAUAGGACCUCCACACCAGACCUGGCUGGUCCUUUCCAAUGAGGCCAUGUUUGCAACAGAGGAUUGAGCAUCA
B13: 113942580_113943501_80_5pUTR_ENSG00000119927_ENST00000348367|human|control|control (ssRNA)
RNA: GGGAGUUCUACAGUCCGACGAUCAUAAAACUUCAGGACUCAGCUAUCAGUUUCGGGUGCAGAAUGUCCAUACAACAGGGGAGCCGCUGCUGCCCUAGCAGCUCCAGCUUCGGCUGCUGCAGAAGCCCGCACUUCCAGUCCCGGCAACAGAGGAUUGAGCAUCA
B14: chr7:65419240:65419241:+_ENSG00000196715_ENST00000360768|hu_mus|motif|central (ssRNA)
RNA: GGGAGUUCUACAGUCCGACGAUCGCUGGCCAUCAGUCUUCCUUAGGCUGCAGCUGUCGCUUCCAGGCCUCAUUCAAAUAAACGGGUCGUUUGUAAUUGAUGAUGAGGAGGAGGAAGUUCAGCACAUAUGUGGUGACGCAGAUGCAACAGAGGAUUGAGCAUCA
B15: chr11:107358869:107358870:+_ENSMUSG00000020720_ENSMUST00000021063|mus_hu|FALSE|FALSE (ssRNA)
RNA: GGGAGUUCUACAGUCCGACGAUCCUCUGGAAGUUGAUAAUUCCUGCUAAUCUGUCUACUUUAGCAAAGAUGGUCUUGUUAACUACUAGAUUUGAGAGAAAGGCUUCGGACUCAUCAACAGAUAGAUCCAGAAGCUGUGCCAUCCAACAGAGGAUUGAGCAUCA
B16: chr3:55808730:55808731:-_ENSMUSG00000027799_ENSMUST00000029374|mus_mus|FALSE|FALSE (ssRNA)
RNA: GGGAGUUCUACAGUCCGACGAUCUGACGUCGUAUGAAUUCUGAAGUCUUUCUCUUCCAUUAUGCUUGAUGUGCACGUUAACUCUACACUCGCAGUCAUGUGAGCAAGCAACCCAAGAUCAUCACUGACACCAAGAUGUACUUGCAACAGAGGAUUGAGCAUCA
B17: 75313438_75313660_4053_CDS_ENSMUSG00000020850_ENSMUST00000102510|mouse|control|control (ssRNA)
RNA: GGGAGUUCUACAGUCCGACGAUCCUUGGACCACCUGAGGUCAGACUGGGGGAUAAGCACAUGGCCCAUCGAGAGCAUGCCAAGCCCACCCAGCUCCUUAGGGGUGUAGAAUACAACAGGCGGGAACCGGCUAGGCAUCUUGGACAACAGAGGAUUGAGCAUCA
B18: chr19:15271055:15271056:-_ENSG00000074181_ENST00000263388|hu_hu|FALSE|FALSE (ssRNA)
RNA: B9 RNA with G81U, G82A
B19: chr4:95690885:95690886:+_ENSMUSG00000028572_ENSMUST00000156910|mus_mus|mus_mus_mus_hu_False|78_98 (ssRNA)
RNA: GGGAGUUCUACAGUCCGACGAUCUUUAGAAAAUGUUAAUGUUAAAUCUAAAAUAUUGUAAUUUUAAUAUUUUAUUUUACCAGAAGUCACAGGCAAGCAGACACUACAAGAAUAUAUGAAAAUGAAACUCAACAAUAUAACUGUCAACAGAGGAUUGAGCAUCA
B20: chr6:117881578:117881579:-_ENSG00000047932_ENST00000052569|hu_mus|FALSE|FALSE (ssRNA)
RNA: GGGAGUUCUACAGUCCGACGAUCCUUUAAUGUAGAAUAUGUCAUUUUUAUUUACAGGCUAAUUAAGAAUAUGAAACUCAACUAGAUAUAAUACAAUUAUCAUAAAUCCCCUUAUAUGUAAAUUAAUAUAUUUUUUGUUUUAAACAACAGAGGAUUGAGCAUCA
B21: chr19:53454881:53454882:-_ENSMUSG00000025024_ENSMUST00000025997|mus_mus|motif|central (ssRNA)
RNA: GGGAGUUCUACAGUCCGACGAUCGUUUCAUUCUACCAAAGCCAAACAAUGACAACAAUGUAUCUUCCUUACUCAGCAUCGGAGCAAUCAGUUACCUUUAGAAAAAUACAAGGAUAAAAAGGAGAGUGUAAAGUAAAGCCCUGCCAACAGAGGAUUGAGCAUCA
B22: chr4:125586161:125586162:-_ENSG00000151458_ENST00000504087|hu_mus|FALSE|FALSE (ssRNA)
RNA: GGGAGUUCUACAGUCCGACGAUCCACGACGUCCUAAACAGUUGAUUUACAAAAUUUAAAUAUUUGAAUUUCAAAAAUAGCCAUUUAUUAUUAUUUUUUUAUUUGUGGGACCGUUUCUUAUCUUUGUAAUAGAGAAGUCAUUGUCAACAGAGGAUUGAGCAUCA
B23: chr10:123500321:123500322:-_ENSG00000107669_ENST00000369043|hu_hu|motif|central (ssRNA)
RNA: GGGAGUUCUACAGUCCGACGAUCACGUUAAGAAACUACACACAACAAAUAUUUGCAAAAUGAAUGAAAAAUAGGAUAAAGCGGUUUAAAAGUCAACAUAGUAAUAUUUAUCUAAAUAAUUUUAAUCAAAUGUACAACAUAUUUCAACAGAGGAUUGAGCAUCA
B24: 207631549_207631669_399_CDS_ENSG00000118246_ENST00000403094|human|control|control (ssRNA)
RNA: GGGAGUUCUACAGUCCGACGAUCAAAAAUGAAUGCAUCCUGAAAGAGAUAUCUAAUGAUAUCAGUUGAUUGCAUUCUGUUAUGAAAGUUAUUUAAAAUGUUCCAGUUUGAAUGAACUAUUUUUGGUUUGCAAAGUCCCAAACACAACAGAGGAUUGAGCAUCA
B25: chr19:46159329:46159330:+_ENSMUSG00000015176_ENSMUST00000165017|mus_hu|FALSE|FALSE (ssRNA)
RNA: GGGAGUUCUACAGUCCGACGAUCGGUCAAGUUGUCAAAAAAUGUCUUUCAACAGUAGAAAAGUUUGCUUUCAAAUUAAAAAACAAAGCACGUAUUGCAAACAUCGUGUAAUGAUAAAAUUACAGAAAAAAAUAUAUUCAGAAUCAACAGAGGAUUGAGCAUCA

These binders were tested against T1, UNK ZnF1-3 (assay: nsRBNS (natural sequence RNA bind-n-seq); RBNS binding buffer (assumed for nsRBNS): 25 mM Tris pH 7.5, 150 mM KCl, 3 mM MgCl2, 0.01% Triton X-100, 500 ug/ml BSA, 20 U/ml SUPERase-In, 4 C; UNK is unkempt and MSI1 is Musashi-1; names of the RNAs are library labels; protein concentration not given here; high values mean tight binding).

Binder | binding signal [enrichment R]
B1 | 0.721
B2 | 4.44
B3 | 1.27
B4 | 0.307
B5 | 3.42
B6 | 5.46
B7 | 2.12
B8 | 3.53
B9 | 11.2
B10 | 1.15
B11 | 8.38
B12 | 0.529
B13 | 1.22
B14 | 1.01
B15 | 3.65
B16 | 0.64
B17 | 0.919
B18 | 9.9
B19 | 3.29
B20 | 4.33
B21 | 1.52
B22 | 3.35
B23 | 6.73
B24 | 0.397
B25 | 6.25
